{
  "source": "PubChem BioAssay AID463173",
  "about": "(ICCB-Longwood Screening Facility, Harvard Medical School, 2010)",
  "note": "Screen size: about 52,000 compounds; about 1,700 (3.3%) were called active. The full list was thinned out, with actives kept by preference. Values without a mark were called inactive. No stated cut-off is given here; in the data, active means survival mostly below about 52% (no sharp cut-off); inactive means mostly above about 56%.",
  "data": [
    {"test_system": "Wild type", "test": "growth inhibition of S. aureus wild type versus tarO mutant, primary screen, teichoic acid synthesis inhibitors, RN4220, OD600 (AID 463173)", "settings": "S. aureus RN4220 wild type/DeltatarO growth, OD600, 18 h, stronger effect = lower value, screened at 18.75 µg/mL (by protocol)", "values": [
      {"smiles": "Cc1ccc(NC(=O)CSc2nnc3nc(C)cc(C)n23)cc1", "survival": "73%"},
      {"smiles": "CN(CC(=O)NCc1ccc(Cl)cc1)S(=O)(=O)c1ccc2c(c1)c(=O)n(C)c(=O)n2C", "survival": "81%"},
      {"smiles": "CCOc1ccccc1NC(=O)CN1C(=O)C(=O)c2ccccc21", "survival": "115%"},
      {"smiles": "Cc1c(Cl)cccc1NC(=O)Nc1nnc(N(C)C2CCCCC2)s1", "survival": "111%"},
      {"smiles": "Cc1nn(C)c2c1c(C(F)(F)F)cc(=O)n2CC(=O)N1CCCCC1", "survival": "67%"},
      {"smiles": "Cc1ccc(-n2ncc(C(=O)NCc3ccco3)c2C2CCN(C(=O)OC(C)(C)C)CC2)cc1C", "survival": "72%"},
      {"smiles": "COc1ccc(C(C)NC(=O)CN(c2cc(OC)ccc2OC)S(=O)(=O)c2ccccc2)cc1", "note": "(stereo unspecified)", "survival": "76%"},
      {"smiles": "COc1cccc(-c2nc(-c3ccc(-c4ccccc4)nc3OC)no2)c1", "survival": "2% (active)"},
      {"smiles": "Cc1ccc(OCC(=O)Nc2cccc(-c3nc4ccccc4s3)c2)cc1", "survival": "55%"},
      {"smiles": "COc1ccc(CC(=O)NCc2ccc3c(c2)CCN3C(C)=O)cc1OC", "survival": "78%"},
      {"smiles": "CC(=O)Nc1ccc(S(=O)(=O)N2CCC(C)CC2)cc1", "survival": "112%"},
      {"smiles": "Cc1ccc(C(c2sc3nc(-c4ccco4)nn3c2O)N2CCOCC2)cc1", "note": "(stereo unspecified)", "survival": "77%"},
      {"smiles": "Nc1ccc(-c2ccc(N)cc2C(F)(F)F)c(C(F)(F)F)c1", "survival": "117%"},
      {"smiles": "O=C(c1ccccc1)N1CCc2cc(CNS(=O)(=O)c3ccc(Cl)s3)ccc21", "survival": "66%"},
      {"smiles": "CCCc1cc(=O)oc2cc(C)c3c(-c4cccc(OC)c4)coc3c12", "survival": "74%"},
      {"smiles": "CC(C)(C)NC(=O)c1ccc2nc(CCc3ccccc3)oc2c1", "survival": "65%"},
      {"smiles": "O=C(C1CCN(c2ncnc3c2nc2n3CCCCC2)CC1)N1CCN(c2ccccc2)CC1", "survival": "71%"},
      {"smiles": "CC(C)Oc1ccc(CNC(=O)c2cccc(NC(=O)N3CCSc4ncccc43)c2)cc1", "survival": "79%"},
      {"smiles": "CC(C)=CCc1c(O)cc(O)c2c1OC(c1ccccc1)CC2=O", "note": "(stereo unspecified)", "survival": "1% (active)"},
      {"smiles": "O=C(OCc1cc(=O)n2nc(C3CC3)sc2n1)c1ccc(NC(=O)c2ccccc2Cl)cc1", "survival": "99%"},
      {"smiles": "CCc1ccccc1N(CC)C(=O)c1cc2c(s1)-c1ccccc1OC2", "survival": "9% (active)"},
      {"smiles": "Oc1cc2ccsc2c2ccccc12", "survival": "18% (active)"},
      {"smiles": "CCCCn1c(SCC(=O)c2ccccc2)nc2sc3c(c2c1=O)CCCC3", "survival": "62%"},
      {"smiles": "COc1ccccc1CNC(=O)c1ccc2c(c1)N(Cc1cccc(Cl)c1)C(=O)c1ccccc1S2(=O)=O", "survival": "10% (active)"},
      {"smiles": "COc1ccc(N2CC(NC(=O)CCCc3ccccc3)CC2=O)cc1", "note": "(stereo unspecified)", "survival": "0% (active)"},
      {"smiles": "O=C(Nc1ccc(Cl)cc1C(F)(F)F)c1cc(S(=O)(=O)NCc2ccccc2)ccc1F", "survival": "134%"},
      {"smiles": "O=C(CCS(=O)(=O)c1ccc(Br)cc1)Nc1ccc(F)cc1F", "survival": "53%"},
      {"smiles": "CCCCN(C)CCNC(=O)c1cc(-c2ccc(Cl)s2)nc2ccccc12", "survival": "82%"},
      {"smiles": "Cc1ccccc1Nc1sc(C(=O)c2ccccc2)c(N)c1C(=O)NCc1ccc(Cl)cc1", "survival": "73%"},
      {"smiles": "COc1ccc(N2CCN(c3oc(/C=C/c4cccc(OC)c4)nc3C#N)CC2)cc1", "survival": "83%"},
      {"smiles": "Cc1ccc(NC(=O)CN2C(=O)c3ccccc3Sc3ccc(C(=O)N4CCCC4)cc32)cc1", "survival": "64%"},
      {"smiles": "CCOc1ccc(-c2nn(-c3ccc(F)cc3)c3c2cnc2ccc(F)cc23)cc1", "survival": "86%"},
      {"smiles": "CCc1nc(Nc2ccc(F)c(Cl)c2)c2c3c(sc2n1)CCCC3", "survival": "-1% (active)"},
      {"smiles": "O=C(Cn1c(-c2cccs2)cc2cc(F)ccc21)N1CCCCC1", "survival": "72%"},
      {"smiles": "COc1ccc(C2c3c(-c4c(C)cc(C)cc4O)n[nH]c3C(=O)N2Cc2ccco2)cc1", "note": "(stereo unspecified)", "survival": "15%"},
      {"smiles": "CCOC(=O)C1CCN(c2c(C(=O)c3ccc(OC)cc3)cnc3ccccc23)CC1", "survival": "125%"},
      {"smiles": "O=C(COCc1cc(-c2cccs2)on1)Nc1cccc(O)c1", "survival": "-3% (active)"},
      {"smiles": "Cn1c(-c2cccc(Br)c2)cnc1NCc1cccc(F)c1", "survival": "27%"},
      {"smiles": "Cc1cccc(-c2nc(CCNC(=O)COc3ccccc3)cs2)c1", "survival": "73%"},
      {"smiles": "Cc1cc(Nc2ccccc2Cl)n2nc(-c3ccco3)nc2n1", "survival": "78%"},
      {"smiles": "COc1ccc(-c2nc3cc(N=Cc4ccccc4O)ccc3o2)cc1", "survival": "111%"},
      {"smiles": "COc1cc(C(=O)OCc2cc(=O)n3nc(C(C)C)sc3n2)cc(OC)c1OC", "survival": "78%"},
      {"smiles": "Nc1cccc(-c2cn3ccsc3n2)c1", "survival": "55%"},
      {"smiles": "Cc1n[nH]c(=S)n1CC(=O)N1c2ccccc2CCc2ccccc21", "survival": "102%"},
      {"smiles": "Cc1ccc(C)c(N2CCN(C(=O)c3cc(C)nc4c3c(C)nn4-c3ccccc3)CC2)c1", "survival": "134%"},
      {"smiles": "CCn1ccc2c(OCC(=O)Nc3ccc(OC)cc3OC)cccc2c1=O", "survival": "-3% (active)"}
    ]}
  ]
}
